# “And” between values parts separate entries of the source, which are not always exact repeats. Equal entries are not always repeated. Where two headings read alike, the source gives them in different places.
# Tests used:
# BMPR1A = settings: n = 1
# BMPR1B = settings: concentration: 1 μM, replicates: in singlicate; n = 1
# BMPR2 = settings: n = 1
# BMX = settings: n = 1
# BRAF = settings: n = 1
# BRK = system: T1, BRK; settings: n = 1
# T1 construct: gene PTK6
# BRSK1 = settings: n = 1
# BRSK2 = settings: n = 1
# BTK = settings: concentration: 1 μM, replicates: in singlicate; n = 1
# BUB1 = settings: n = 1
# CAMK1B = settings: n = 1
# CAMK1D = settings: n = 1
# CAMK1G = settings: n = 1
# CAMK1 = settings: n = 1
# CAMK2A = settings: concentration: 1 μM, replicates: in singlicate; n = 1
# CAMK2B = settings: concentration: 1 μM, replicates: in singlicate; n = 1
# CAMK2D = settings: n = 1
# CAMK2G = settings: n = 1
# CAMK4 = settings: concentration: 1 μM, replicates: in singlicate; n = 1
# CAMKK1 = settings: concentration: 1 μM, replicates: in singlicate; n = 1
# [1] = concentration: 1 μM, replicates: in singlicate
# [2] = concentration: 1 μM,replicates: in singlicate, 1 µM
# 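Note: KINOMEscan kinase panel screen.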
smiles,measurement,setting,value
Cc1ccccc1-n1cnc2c(N)ncnc21 [SKF-97510],%Inh,BMPR1A; [1],0%
same,%Inh,BMPR1B,0%
same,%Inh,BMPR2; [1],0%
same,%Inh,BMX; [1],12%
same,%Inh,BRAF; [1],0%
same,%Inh,BRK; [1],5%
same,%Inh,BRSK1; [1],0%
same,%Inh,BRSK2; [1],0%
same,%Inh,BTK,0%
same,%Inh,BUB1; [1],0%
same,%Inh,CAMK1B; [1],0%
same,%Inh,CAMK1D; [1],5%
same,%Inh,CAMK1G; [1],0%
same,%Inh,CAMK1; [1],0%
same,%Inh,CAMK2A,24%
same,%Inh,CAMK2B,14%
same,%Inh,CAMK2D; [1],4%
same,%Inh,CAMK2G; [1],4%
same,%Inh,CAMK4,0%
same,%Inh,CAMKK1,1%
Cc1cc(NCC(c2ccccc2)c2ccccc2)nc(NCc2ccc(C(F)(F)F)cc2)n1 [GW497681],%Inh,BMPR1A; [1],0%
same,%Inh,BMPR1B,0%
same,%Inh,BMPR2; [1],14%
same,%Inh,BMX; [1],18%
same,%Inh,BRAF; [1],0%
same,%Inh,BRK; [1],2%
same,%Inh,BRSK1; [1],0%
same,%Inh,BRSK2; [1],0%
same,%Inh,BTK,0%
same,%Inh,BUB1; [1],35%
same,%Inh,CAMK1B; [1],0%
same,%Inh,CAMK1D; [1],17%
same,%Inh,CAMK1G; [1],3%
same,%Inh,CAMK1; [1],12%
same,%Inh,CAMK2A,0%
same,%Inh,CAMK2B,0%
same,%Inh,CAMK2D; [1],13%
same,%Inh,CAMK2G; [1],25%
same,%Inh,CAMK4,0%
same,%Inh,CAMKK1,5%
CSc1nn2c(=O)cc(N3CCOCC3)nc2n1Cc1cccc(C(F)(F)F)c1C [GSK2363608],%Inh,BMPR1A; [2],17% and 0%
same,%Inh,BMPR1B,0%
same,%Inh,BMPR2; [2],22% and 0%
same,%Inh,BMX; [2],8% and 0%
same,%Inh,BRAF; [2],0% and 5%
same,%Inh,BRK; [2],0% and 10%
same,%Inh,BRSK1; [2],7% and 4%
same,%Inh,BRSK2; [2],4% and 0%
same,%Inh,BTK,0%
same,%Inh,BUB1; [2],13% and 0%
same,%Inh,CAMK1B; [2],31% and 0%
same,%Inh,CAMK1D; [2],9% and 19%
same,%Inh,CAMK1G; [2],0% and 11%
same,%Inh,CAMK1; [2],1% and 13%
same,%Inh,CAMK2A,0%
same,%Inh,CAMK2B,0%
same,%Inh,CAMK2D; [2],2% and 19%
same,%Inh,CAMK2G; [2],0% and 15%
same,%Inh,CAMK4,0%
same,%Inh,CAMKK1,0%
O=C(Nc1ccc2c(c1)OCO2)NC1CCN(c2ccnc(Nc3ccc(F)cc3)n2)C1 (stereo not drawn) [GSK1379724],%Inh,BMPR1A; [1],0%
same,%Inh,BMPR1B,0%
same,%Inh,BMPR2; [1],18%
same,%Inh,BMX; [1],5%
same,%Inh,BRAF; [1],1%
same,%Inh,BRK; [1],16%
same,%Inh,BRSK1; [1],0%
same,%Inh,BRSK2; [1],0%
same,%Inh,BTK,0%
same,%Inh,BUB1; [1],24%
same,%Inh,CAMK1B; [1],16%
same,%Inh,CAMK1D; [1],30%
same,%Inh,CAMK1G; [1],23%
same,%Inh,CAMK1; [1],35%
same,%Inh,CAMK2A,0%
same,%Inh,CAMK2B,0%
same,%Inh,CAMK2D; [1],15%
same,%Inh,CAMK2G; [1],13%
same,%Inh,CAMK4,1%
same,%Inh,CAMKK1,9%
Cl.O=C(Nc1cccc(-c2nn3ncccc3c2-c2ccnc(Nc3cccnc3)n2)c1)c1c(F)cccc1F [GSK312879],%Inh,BMPR1A; [1],0%
same,%Inh,BMPR1B,0%
same,%Inh,BMPR2; [1],0%
same,%Inh,BMX; [1],24%
same,%Inh,BRAF; [1],91.6%
same,%Inh,BRK; [1],21%
same,%Inh,BRSK1; [1],8%
same,%Inh,BRSK2; [1],0%
same,%Inh,BTK,0%
same,%Inh,BUB1; [1],7%
same,%Inh,CAMK1B; [1],27%
same,%Inh,CAMK1D; [1],3%
same,%Inh,CAMK1G; [1],0%
same,%Inh,CAMK1; [1],8%
same,%Inh,CAMK2A,0%
same,%Inh,CAMK2B,0%
same,%Inh,CAMK2D; [1],0%
same,%Inh,CAMK2G; [1],13%
same,%Inh,CAMK4,0%
same,%Inh,CAMKK1,4%
O=C(Nc1n[nH]c2cc(-c3cccc(F)c3F)ccc12)C1CC1 [SB-733894],%Inh,BMPR1A; [1],31%
same,%Inh,BMPR1B,31%
same,%Inh,BMPR2; [1],52%
same,%Inh,BMX; [1],0%
same,%Inh,BRAF; [1],0%
same,%Inh,BRK; [1],0%
same,%Inh,BRSK1; [1],54%
same,%Inh,BRSK2; [1],58%
same,%Inh,BTK,0%
same,%Inh,BUB1; [1],0%
same,%Inh,CAMK1B; [1],0%
same,%Inh,CAMK1D; [1],12%
same,%Inh,CAMK1G; [1],100%
same,%Inh,CAMK1; [1],26%
same,%Inh,CAMK2A,19%
same,%Inh,CAMK2B,13%
same,%Inh,CAMK2D; [1],1%
same,%Inh,CAMK2G; [1],7%
same,%Inh,CAMK4,0%
same,%Inh,CAMKK1,8%
Cl.Oc1ccc(-c2nc(-c3ccccc3)[nH]c2-c2ccncc2)cc1 [SB-428218],%Inh,BMPR1A; [1],0%
same,%Inh,BMPR1B,0%
same,%Inh,BMPR2; [1],20%
same,%Inh,BMX; [1],0%
same,%Inh,BRAF; [1],60%
same,%Inh,BRK; [1],26%
same,%Inh,BRSK1; [1],0%
same,%Inh,BRSK2; [1],0%
same,%Inh,BTK,21%
same,%Inh,BUB1; [1],93%
same,%Inh,CAMK1B; [1],24%
same,%Inh,CAMK1D; [1],0%
same,%Inh,CAMK1G; [1],2%
same,%Inh,CAMK1; [1],2%
same,%Inh,CAMK2A,0%
same,%Inh,CAMK2B,0%
same,%Inh,CAMK2D; [1],9%
same,%Inh,CAMK2G; [1],29%
same,%Inh,CAMK4,0%
same,%Inh,CAMKK1,18%
Fc1cc(Cl)ccc1Nc1ccnc2cc(I)ccc12 [GW551191],%Inh,BMPR1A; [1],0%
same,%Inh,BMPR1B,0%
same,%Inh,BMPR2; [1],8%
same,%Inh,BMX; [1],0%
same,%Inh,BRAF; [1],12%
same,%Inh,BRK; [1],19%
same,%Inh,BRSK1; [1],2%
same,%Inh,BRSK2; [1],0%
same,%Inh,BTK,0%
same,%Inh,BUB1; [1],54%
same,%Inh,CAMK1B; [1],5%
same,%Inh,CAMK1D; [1],0%
same,%Inh,CAMK1G; [1],0%
same,%Inh,CAMK1; [1],0%
same,%Inh,CAMK2A,0%
same,%Inh,CAMK2B,0%
same,%Inh,CAMK2D; [1],1%
same,%Inh,CAMK2G; [1],14%
same,%Inh,CAMK4,0%
same,%Inh,CAMKK1,0%
COc1cc(Nc2nccc(N3CCC(NC(=O)Nc4cc(C)ccc4C)C3)n2)cc(OC)c1OC (stereo not drawn) [GSK1379762],%Inh,BMPR1A; [1],0%
same,%Inh,BMPR1B,0%
same,%Inh,BMPR2; [1],0%
same,%Inh,BMX; [1],35%
same,%Inh,BRAF; [1],7%
same,%Inh,BRK; [1],13%
same,%Inh,BRSK1; [1],0%
same,%Inh,BRSK2; [1],0%
same,%Inh,BTK,0%
same,%Inh,BUB1; [1],26%
same,%Inh,CAMK1B; [1],14%
same,%Inh,CAMK1D; [1],10%
same,%Inh,CAMK1G; [1],0%
same,%Inh,CAMK1; [1],17%
same,%Inh,CAMK2A,0%
same,%Inh,CAMK2B,0%
same,%Inh,CAMK2D; [1],0%
same,%Inh,CAMK2G; [1],16%
same,%Inh,CAMK4,0%
same,%Inh,CAMKK1,21%

# From PMC5540273 (PLoS ONE, 2017)
